Experimental data: PubChem BioAssay (NCI)
The panel holds about 79,000 compounds, 15% with a hit somewhere; the sample as a whole holds those more often. The source made the active and inactive calls. Cut-off read from the data, not from the text of the source: active = growth inhibition above about 70%; inactive = the rest.

Assay: NCI Yeast Anticancer Drug Screen. Data for the rad50 strain (AID 155);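 note: 0% = growth of vehicle-only cultures of the same strain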
Settings: S. cerevisiae rad50 strain growth inhibition; at 50.0 µM (retest, dose inferred, filed as 5.0); hits give high values
Summary of the method: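 Yeast carrying a defined DNA repair defect were exposed to test compounds, and growth was compared with vehicle-treated controls to give percent inhibition.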

Row | SMILES | growth inhibition
1 | COc1ccc(CN2CCCN(Cc3ccc(OC)cc3OC)C2c2ccc(N(CCCl)CCCl)cc2)c(OC)c1 | 49% (inactive)
2 | [Cl][Pt+2][Cl].[NH-]c1ccc([N+](=O)[O-])cc1[NH-] | 73% (active)
3 | O=C(Oc1ccc(S(=O)(=O)F)cc1F)c1ccccc1Cl | 99% (active)
4 | Oc1c(I)cc(I)cc1I | 91% (active)
5 | CCCCCCCCCCCCCCCC[N+](C)(C)CCOS(C)(=O)=O | 98% (active)
6 | CN(C)CC1(N)C(=O)NC(=O)NC1=O | 10% (inactive)
7 | CC1=C(O)C(=O)C=C2C1=CC=C1[C@@]2(C)CC[C@@]2(C)[C@@H]3C[C@](C)(C(=O)O)CC[C@]3(C)CC[C@]12C | 96% (active)
8 | CCC[CH2][Sn]([CH2]CCC)([N]=C=S)[N]=C=S | 97% (active)
9 | O=C(C[n+]1ccccc1)C1CCc2ccccc2C1 (stereo not given) | -4% (inactive)
10 | [Cl][Pt][Cl].c1ccc([AsH](CC[AsH](c2ccccc2)c2ccccc2)c2ccccc2)cc1 | 99% (active)
11 | COc1cc(/C=C\[N+](=O)[O-])ccc1O | 99% (active)
12 | Cc1sc(Cc2ccccc2)nc1-c1ccc(N=Cc2ccc(N(CCCl)CCCl)cc2)cc1 | 95% (active)
13 | CC1(C)C2CCC([CH2][Hg][Cl])C1C2 (stereo not given) | 98% (active)
14 | CC12C(=O)C=CCC1=CCC1C2CCC2(O)C(=O)OC3(C)C4CC5(C)C(COC16OC23C5C6=O)C(=O)O4 (stereo not given) | 51% (inactive)
15 | O=C(CBr)OCC(Br)CBr (stereo not given) | 39% (inactive)
16 | S=c1[nH]c2ccccc2s1.[Pb] | 16% (inactive)
17 | O=[N+]([O-])c1ccc(C(Br)Br)cc1 | 99% (active)
18 | CC(C)(C)[Si](OC(=O)N(CCCl)CCCl)(c1ccccc1)c1ccccc1 | 82% (active)
19 | CCCCCCCC[N+]12CN3CN(CN(C3)C1)C2 | -21% (inactive)
20 | CC(C=O)[Se]c1ccccc1 (stereo not given) | 57% (inactive)

Row | SMILES | growth inhibition
21 | CCOP(=O)(N=Nc1cccnc1)OCC | -17% (inactive)
22 | COc1cc(/C=C/c2ccc(OC)c(O)c2)cc(OC)c1 | 96% (active)
23 | ClC1CCCCC1[Se](Cl)(Cl)C1CCCCC1Cl (stereo not given) | 98% (active)
24 | C/C(=N/NC(N)=S)c1ccc(Cl)cc1 | 94% (active)
25 | O=C(Nc1ccccc1)c1cc([N+](=O)[O-])ccc1O.[Ni] | 45% (inactive)
26 | CC1(C)N=C(N)N=C(N)N1c1ccc(OCCCCNC(=O)Nc2ccc(S(=O)(=O)F)cc2)c(Cl)c1 | 96% (active)
27 | Nc1nc(N)c(-c2ccc(Cl)c(Cl)c2)c(COc2ccc(CNC(=O)Nc3cccc(S(=O)(=O)F)c3)cc2Cl)n1 | 11% (inactive)
28 | CC(=O)[O-].CC(=O)[O-].O=C(N/N=C/c1cc(Cl)cc(Cl)c1[OH2+])c1ccncc1.[Co+2] | 23% (inactive)
29 | CC(Br)C(=O)C(CCN(C)C)(c1ccccc1)c1ccc(Br)s1 (stereo not given) | 13% (inactive)
30 | [N-]=[N+]=NC1(N=[N+]=[N-])C(=O)NN=C(c2ccccc2)C1=O (stereo not given) | 87% (active)
31 | NC(=O)c1cc([N+](=O)[O-])c(Cl)c([N+](=O)[O-])c1Cl | 65% (inactive)
32 | Nc1nc(N)c(-c2ccc(Cl)c(Cl)c2)c(CCc2ccc(CNC(=O)c3cccc(S(=O)(=O)F)c3)cc2)n1 | 96% (active)
33 | CCOC(=O)C(Cl)Cl | 0% (inactive)
34 | C1=C[N-]c2c3c(ccc2=C1)=CC=C[N-]3.C1=C[N-]c2c3c(ccc2=C1)=CC=C[N-]3.F[P-](F)(F)(F)(F)F.[Cu+2] | 98% (active)
35 | CCCCCCCCCCC(=O)O.[Pb] | 2% (inactive)
36 | CN(Cc1ccccc1)CC(O)c1cccc(I)c1 (stereo not given) | 18% (inactive)
37 | CCOc1c(Br)cc(N=Cc2ccc(N(CCCl)CCCl)c(OC)c2)cc1Br | 80% (active)
38 | COC(=O)C1ON(c2ccccc2)C2c3ccccc3-c3ccccc3C12 (stereo not given) | 63% (inactive)
39 | COc1ccccc1C(Cc1ccc(N2C(N)=NC(N)=NC2(C)C)cc1)C(=O)Nc1ccc(S(=O)(=O)F)cc1 (stereo not given) | 15% (inactive)
40 | O=[N+]([O-])c1cc([N+](=O)[O-])c(Cl)s1 | 99% (active)
